{"source": "PubChem BioAssay AID2391", "about": "(Southern Research Specialized Biocontainment Screening …, 2010)", "note": "The campaign covered roughly 310,000 compounds. About 410 (0.13%) were called active. Another 2% or so got no clear call; they are omitted. Only a sample is shown. Entries with a potency or affinity are not part of this list. Values without a mark were called inactive. How the calls were made is not given here."}
{"experiment": "inhibition of RSV-induced cytopathic effect – HEp-2 cells, primary 10 µM value included (AID 2391)", "conditions": "at 10 µM, stronger effect = higher value", "units": {"CPE inhibition": "%"}}
{"smiles": "COc1ccc(CNc2ncnc3sccc23)cc1OC", "CPE inhibition": 0.7}
{"smiles": "COc1ccccc1CC(=O)Nc1cc(S(=O)(=O)N2CCOCC2)ccc1N1CCOCC1", "CPE inhibition": 0.24}
{"smiles": "COc1ccc(NCC(=O)Nc2cc(S(=O)(=O)N3CCOCC3)ccc2N2CCOCC2)c(OC)c1", "CPE inhibition": 1.68}
{"smiles": "CC1CCCC(C)N1C(=O)CSc1nccc(=O)[nH]1", "note": "(stereo unspecified)", "CPE inhibition": 0.35}
{"smiles": "Nc1ccc2nc(Cc3ccccc3)[nH]c2c1", "CPE inhibition": -1.63}
{"smiles": "COC(=O)c1ccc(C(=O)OCc2nc3cc4ccccc4cc3[nH]2)cc1", "CPE inhibition": 2.73}
{"smiles": "Nc1ccc(C(=O)OCc2nc3ccccc3[nH]2)cc1", "CPE inhibition": 1.24}
{"smiles": "Cc1ccc2nc(Cc3ccc(N)cc3)[nH]c2c1", "CPE inhibition": -0.3}
{"smiles": "Cc1cccc(N2CCN(C(=O)C3CCC(=O)N(C4CC4)C3)CC2)c1C", "note": "(stereo unspecified)", "CPE inhibition": -0.26}
{"smiles": "O=C(Cc1ccc(-n2c(=O)c3ccccc3n(CC(=O)Nc3ccc(F)cc3F)c2=O)cc1)NCc1ccco1", "CPE inhibition": -0.99}
{"smiles": "CCN(CC(=O)Nc1ccc(OC)cc1)C(=O)c1ccccc1Sc1ccccc1C#N", "CPE inhibition": -1.42}
{"smiles": "Cc1ccc(NC(=O)C2CCCN2S(=O)(=O)c2cccc3cccnc23)cc1F", "note": "(stereo unspecified)", "CPE inhibition": 52.8}
{"smiles": "Cc1ccccc1NC(=O)C1CCCN(S(=O)(=O)c2cccc3cccnc23)C1", "note": "(stereo unspecified)", "CPE inhibition": 0.2}
{"smiles": "COc1ccccc1CNC(=O)C1CCCN(S(=O)(=O)c2cccc3cccnc23)C1", "note": "(stereo unspecified)", "CPE inhibition": 0.63}
{"smiles": "COc1ccccc1CNC(=O)C1CCN(S(=O)(=O)c2cccc3cccnc23)CC1", "CPE inhibition": 3.16}
{"smiles": "COc1ccc(NC(=O)C2CCCN2S(=O)(=O)c2cccc3cccnc23)c(OC)c1", "note": "(stereo unspecified)", "CPE inhibition": 7.4}
{"smiles": "Cc1cc(C)cc(NC(=O)C2CCCN2S(=O)(=O)c2cccc3cccnc23)c1", "note": "(stereo unspecified)", "CPE inhibition": 58.5}
{"smiles": "COc1cccc(CN2CC(C(=O)NCCn3ccc(C)n3)CCC2=O)c1", "note": "(stereo unspecified)", "CPE inhibition": 0.1}
{"smiles": "Cc1ccc2[nH]c(=O)c(N3CCOCC3)c(-c3ccccc3)c2c1", "CPE inhibition": 0.29}
{"smiles": "CSCCC1NC(=O)N(CC(=O)Nc2c(C(C)C)cccc2C(C)C)C1=O", "note": "(stereo unspecified)", "CPE inhibition": -0.56}
{"smiles": "C/C(CCc1ccccc1)=N\\NC(=O)CC(=O)NCCc1ccccc1", "CPE inhibition": 1.3}
{"smiles": "CCSc1nnc(SCC(=O)N2CCN(C(=O)c3ccco3)CC2)s1", "CPE inhibition": 1.6}
{"smiles": "Cc1ccc(-c2noc(CCC(=O)NCCc3ccccc3Cl)n2)cc1", "CPE inhibition": 15.4}
{"smiles": "CCOc1ccc(CNC(=O)CCn2c(=O)oc3ccccc32)cc1", "CPE inhibition": 2.74}
{"smiles": "Cc1ccc2c(c1)cc(C(=O)N[C@@H](Cc1ccccc1)C(=O)O)n2C", "CPE inhibition": 1.38}
{"smiles": "Cc1ccc(CNC(=O)c2cc3c(=O)n(C)c4ccccc4c3n2C)cc1", "CPE inhibition": 0.79}
{"smiles": "Cc1c(C(=O)NCc2cccs2)oc2ccccc12", "CPE inhibition": 6.49}
{"smiles": "Cn1c(C(=O)NCc2cccs2)cc2c(=O)n(C)c3ccccc3c21", "CPE inhibition": 0.91}
{"smiles": "Cn1c(C(=O)NCC2CCCO2)cc2oc3ccccc3c21", "note": "(stereo unspecified)", "CPE inhibition": 3.52}
{"smiles": "COc1ccc(CNC(=O)c2cc3c(=O)[nH]c4ccccc4c3n2C)cc1", "CPE inhibition": 2.27}
{"smiles": "COCCNC(=O)c1cc2oc3ccccc3c2n1C", "CPE inhibition": 1.43}
